In PubChem BioAssay AID463173 (ICCB-Longwood Screening Facility, Harvard Medical School, 2010):
In all, about 52,000 compounds went through this assay and about 4,300 (8.3%) were called active. Many of the other results were omitted from the sample, so actives are more common in it than they were. Values without a mark were called inactive. Rule as the data show it: active = survival mostly below about 52% (no sharp cut-off); inactive = mostly above about 56%.

The molecules below were run on DeltatarO mutant (assay: S. aureus survival, RN4220 and DeltatarO strains – OD600, teichoic acid synthesis inhibitors, primary screen (AID 463173)). Conditions: S. aureus RN4220 wild type/DeltatarO growth, OD600, 18 h, active compounds read low, screened at 18.75 µg/mL (by protocol).

Row | SMILES | survival
1 | COc1ccc(NC(=O)C2=CC(c3ccc4c(c3)OCO4)=NS(=O)(=O)N2C)cc1OC | 79%
2 | CCN(c1ccccc1)S(=O)(=O)c1cc(C(=O)Nc2ccc(Br)cc2)ccc1F | 6% (active)
3 | CCOC(=O)c1c(NC(=O)CSc2cn(CCNC(=O)c3ccccc3OC)c3ccccc23)sc2c1CCC2 | 141%
4 | Cc1ccc(S(=O)(=O)N2CCCc3cc(NS(=O)(=O)c4ccc(C)c(C)c4)ccc32)cc1 | 67%
5 | CCCC(=O)NCCc1ccc(F)cc1 | 119%
6 | O/N=C1\CCCc2nnc3c(c21)CCCC3 | 101%
7 | Cc1nn(C(=O)c2cccc([N+](=O)[O-])c2C)c(C)c1S(=O)(=O)N1CCCCCC1 | -2% (active)
8 | CCc1ccc(C(=O)CC2(O)C(=O)N(Cc3ccc(C)cc3)c3ccccc32)cc1 (stereo not drawn) | 57%
9 | Cc1cccc2sc(N(Cc3cccnc3)C(=O)CCc3ccccc3)nc12 | 117%
10 | CCCSc1ncc(Cl)c(C(=O)Nc2nc3ccc(C)cc3s2)n1 | 49% (active)
11 | COc1cc(Cn2c(=O)oc3ccc(C)cc32)ccc1OCCC(C)C | -1% (active)
12 | COc1ccc2nc(NC(=O)c3cc(=O)c4ccccc4o3)sc2c1 | 50%
13 | CC(=O)c1cc(-c2ccc(F)cc2)n(CC(=O)NCc2ccc(C)cc2)c1C | 99%
14 | Cc1ccc(NC(=O)CSc2nncn3c2cc2sccc23)cc1F | 61%
15 | COc1ccc(CN(C(=O)Cc2coc3ccc(C)cc23)C2CCS(=O)(=O)C2)cc1 (stereo not drawn) | 67%
16 | CCc1ccc(N(CC)C(=O)c2cc3c(=O)oc4ccc(C)cc4c3s2)cc1 | 42% (active)
17 | COc1ccccc1NC(=O)Cn1c(=O)n(-c2cccc(C(C)=O)c2)c(=O)c2c3c(sc21)CN(C(C)=O)CC3 | 89%
18 | CCCn1cc(S(=O)(=O)c2cc(C)ccc2C)c(=O)c2cc(F)c(N3CCN(CC)CC3)cc21 | 80%
19 | COc1ccc(NC(=O)c2oc3ccc(S(=O)(=O)N4CCC5(CC4)OCCO5)cc3c2C)cc1Cl | 80%
20 | COc1ccc(C(=O)CN2CCC(N3CCCCC3)CC2)cc1 | 92%

Row | SMILES | survival
21 | O=C(Nc1ccc2nc(SCC(=O)N3CCOCC3)sc2c1)c1cccc(Cl)c1 | 32% (active)
22 | Cc1cccc(C)c1NC(=O)Cn1nc(C)c2sc3ccccc3c2c1=O | 99%
23 | O=C(/C(=C\c1ccc(F)cc1)n1ccccc1=O)N1CCCC1 | 102%
24 | CCOC(=O)c1cccc(NC(=O)Nc2ccc3c(c2)N(C)C(=O)c2ccccc2S3)c1 | 92%
25 | O=C(Nc1ccc(S(=O)(=O)N2CCC(c3nc4ccccc4s3)CC2)cc1)c1ccccc1F | 57%
26 | Cc1ccc(-n2nc3c(=O)n(CCCC(=O)NCCc4ccccc4Cl)nc(C)c3c2C)cc1 | 91%
27 | O=C(COCc1cc(-c2cccs2)on1)N1CCN(c2ccc(F)cc2)CC1 | 98%
28 | CCCSCCCNC(=O)C1CCN(c2nc3ccccc3nc2C(F)(F)F)CC1 | 0% (active)
29 | CC(=O)Nc1ccc(NS(=O)(=O)c2cc(Br)cc3c2N(C(=O)C2CC2)CC3)cc1 | 74%
30 | COc1ccc(CCNC(=O)c2ccc3c(c2)sc2nc(-c4ccccc4)cn23)cc1OC | 47% (active)
31 | COCCn1c(=NC(=O)c2ccc3c(c2)OCCO3)sc2cc(NC(C)=O)ccc21 | 94%
32 | CCC(Oc1ccccc1)C(=O)Nc1nnc(S(=O)(=O)N2CCCC2)s1 (stereo not drawn) | 103%
33 | CCOc1ccccc1C(=O)Nc1ccc(S(=O)(=O)Nc2onc(C)c2C)cc1 | 77%
34 | O=C(O)CC1CCS(=O)(=O)C1 (stereo not drawn) | 62%
35 | O=C(NC1CCCCC1)c1ccc(CSc2nc3cccnc3n2Cc2cccc(F)c2)cc1 | 83%
36 | Cc1ccccc1-c1noc(-c2ccccc2OCC(=O)Nc2ccccc2[N+](=O)[O-])n1 | 45%
37 | CCN1CCN(c2cc(C)c3cc(NC(=O)c4ccccc4F)ccc3n2)CC1 | 43% (active)
38 | Cn1c(C(=O)N2CCc3ccccc32)cc2sccc21 | 91%
39 | CCc1ccccc1NC(=O)c1c(NC(=O)c2ccccc2)sc2c1CCCC2 | 42% (active)
40 | O=C(Cn1ccc2cc(S(=O)(=O)N3CCCCC3)ccc21)NCc1cccc(Cl)c1 | 117%

Row | SMILES | survival
41 | COc1ccc(-n2c(-c3ccc(C)cc3)cc3c2CC(C)(C)CC3=O)cc1Cl | 80%
42 | Cc1cn2c(=O)cc(COC(=O)c3cccc(NC(=O)COc4ccccc4C)c3)nc2s1 | 85%
43 | CCOc1ccc(C(=O)Nc2ccc(-c3nc4ccccc4s3)c(C)c2)cc1OCC | 99%
44 | O=C(NCc1ccccc1F)c1ccc(CSc2nc3cccnc3n2Cc2ccccc2)cc1 | 75%
45 | COc1ccc(-n2nc(C(=O)N3CCN(c4ccccc4OC)CC3)c3c4ccccc4n(C)c3c2=O)cc1Cl | 123%
46 | Cc1ccc2c(c1)cc1c(=O)n(CC(=O)NCc3ccco3)nc(C)n12 | 84%
47 | CCc1[nH]nc2c1C(c1ccc(F)c(Oc3ccccc3)c1)C(C#N)=C(N)O2 (stereo not drawn) | 80%
48 | S=C(NC12CC3CC(CC(C3)C1)C2)N1CCOCC1 | 98%
49 | CCN(c1ccccc1)c1ncnc2c1cnn2-c1ccc(C)cc1C | 55%
50 | CCc1ccc(NCc2cc3cc4c(cc3n(CC(=O)Nc3ccc(Cl)cc3)c2=O)OCO4)cc1 | 135%
51 | COc1ccc2nc(NC(=O)c3nc(S(=O)(=O)Cc4cccc(C)c4)ncc3Cl)sc2c1 | 49%
52 | O=C(Cn1cnc2scc(-c3ccccc3)c2c1=O)NCc1ccco1 | 60%
53 | CCOC(=O)Cn1c(=O)c2c(nc3n2CCN3c2ccc(CC)cc2)n(C)c1=O | 79%
54 | CCC(C(=O)NC1CCCC1)N(C(=O)Cn1nnc(-c2ccc(C)cc2)n1)c1ccc2c(c1)OCCO2 (stereo not drawn) | 90%
55 | CCc1cccc(NC(=O)c2nnn(Cc3ccc(SC)cc3)c2N)c1 | 59%
56 | Cc1ccc(-c2cn3c(n2)sc2cc(C(=O)NCc4cccs4)ccc23)c(C)c1 | 41% (active)
57 | Cc1c(CCNC(=O)c2c(F)cccc2F)sc2nc(-c3ccc(F)cc3)nn12 | 117%
58 | COc1cc(NS(=O)(=O)c2ccc3oc(=O)c4ncn(C)c4c3c2)cc(OC)c1 | 126%
